# From PubChem BioAssay
# Results filed as inconclusive are left out. The source made the active and inactive calls. Unless noted, cut-off not given; nearly all actives show AC50 up to about 30 µM.
# Experiments:
# [1] = growth inhibition of DIPG glioma cells, dose response, cell-based, SU-DIPG-XIII, MIPE4.0, CellTiter-Glo, qHTS (AID 1347061; cut-off not given, nearly all actives have AC50 up to about 37 µM;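 further: cells exposed to compound for 48 hours before readout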); conditions: SU-DIPG-XIII viability, CellTiter-Glo ATP luminescence
# [2] = growth inhibition of DIPG glioma cells, dose response, cell-based, JHH-DIPG-1, MIPE4.0, CellTiter-Glo, qHTS (AID 1347062; cut-off not given, nearly all actives have AC50 up to about 27 µM;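 on AC50: cells exposed to compound for two days before readout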); conditions: JHH-DIPG-1 viability, CellTiter-Glo ATP luminescence
# [3] = growth inhibition of DIPG glioma cells, dose response, cell-based, SU-DIPG-IV, MIPE4.0, CellTiter-Glo, qHTS (AID 1347063); conditions: SU-DIPG-IV viability, CellTiter-Glo ATP luminescence;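 further: compound exposure lasted 48 hours before the viability readout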
# [4] = SU-DIPG-VI glioma cell viability, MIPE4.0 library, CellTiter-Glo luminescence, qHTS (AID 1347066); conditions: CellTiter-Glo ATP luminescence;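 further: cells exposed to compound for 48 hours before readout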
# [5] = sensitizers of A549 cells to miR-34 induction, primary screen, imaging, A549 dox-inducible miR-34, nuclei and caspase counts (AID 1347080;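 active means compounds whose cell count with miR-34 switched on is under 0.7 times the count with it off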); conditions: A549 miR-34 inducible, Hoechst nuclei count, 48 h
# [6] = survival rescue of mitochondrial mutant cells in low glucose, primary screen, MELAS cybrids, Rieske KO mouse fibroblasts, CellTiter-Glo (AID 1508586;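 active means mean z-score across replicates of 1.96 or higher in either the MELAS or the Rieske mutant cell line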;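 further: z relative to plate mean and SD of compound and empty wells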)
# [7] = growth inhibition of DIPG glioma cells, dose response, cell-based, SU-DIPG-XIII, MIPE5.0, CellTiter-Glo, qHTS (AID 1347064; cut-off not given, nearly all actives have AC50 up to about 23 µM); conditions: SU-DIPG-XIII viability, CellTiter-Glo ATP luminescence
# [8] = viability loss in pontine glioma line – cell-based, SU-DIPG-XXV, MIPE5.0, CellTiter-Glo, qHTS, dose response (AID 1347065; cut-off not given, nearly all actives have AC50 up to about 26 µM;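 further: cells exposed to compound for 48 hours before ATP readout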); conditions: CellTiter-Glo ATP luminescence
# [9] = SU-DIPG-XXV glioma cell viability, MIPE5.0 library, qHTS (AID 1347068; cut-off not given, nearly all actives have IC50 up to about 30 µM)
# [10] = JHH-DIPG-1 glioma cell viability, MIPE5.0 library, CellTiter-Glo luminescence, qHTS (AID 1347067; cut-off not given, nearly all actives have AC50 up to about 26 µM;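 further: cells exposed to compound for 48 hours before readout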); conditions: JHH-DIPG-1 glioma viability, CellTiter-Glo ATP luminescence
# [11] = stronger effect = lower value, cell number ratio, induced over uninduced
# [12] = measured here: relative caspase fold change +Dox/-Dox
# [13] = measured here: total cells with miR-34 induction, stronger effect = lower value
# [14] = measured here: total cells without miR-34 induction
# [15] = MELAS cybrid survival, CellTiter-Glo 48 h, stronger effect = higher value
# [16] = Rieske KO mouse fibroblast survival, CellTiter-Glo 72 h
smiles,measurement,setting,value
C1=C2CCCN[C@H]2[C@@H]2C[C@H]1[C@H]1CCCCN1C2,outcome,[1],inactive
same,outcome,[2],inactive
same,outcome,[3],inactive
same,outcome,[4],inactive
same,fold change,[5]; [11],0.948 (inactive)
same,fold change,[5]; [12],1.03
same,cell count,[5]; [13],10000
same,cell count,[5]; [14],10600
same,z-score,[6]; [15],-0.38 (inactive)
same,z-score,[6]; [16],0.546
CC(C)N(CCNC(=O)CN1CCCC1=O)C(C)C,outcome,[1],inactive
same,outcome,[2],inactive
same,outcome,[3],inactive
same,outcome,[4],inactive
same,fold change,[5]; stronger effect = lower value,0.88 (inactive)
same,fold change,[5]; [12],0.862
same,cell count,[5]; [13],9340
same,cell count,[5]; [14],10600
same,z-score,[6]; [15],-0.352 (inactive)
same,z-score,[6]; [16],0.7
C[C@](O)(COc1ccc(C#N)cc1)C(=O)Nc1ccc(C#N)c(C(F)(F)F)c1,outcome,[2],inactive
same,outcome,[3],inactive
same,outcome,[7],inactive
same,outcome,[8],inactive
same,outcome,[4],inactive
same,outcome,[9],inactive
same,fold change,[5]; stronger effect = lower value,0.889 (inactive)
same,fold change,[5]; [12],1.23
same,cell count,[5]; [13],6840
same,cell count,[5]; [14],7700
same,z-score,[6]; [15],-0.434 (inactive)
same,z-score,[6]; [16],0.535
CCNC(=O)C[C@@H]1N=C(c2ccc(Cl)cc2)c2cc(OC)ccc2-n2c(C)nnc21,AC50,[2],7.43 µM (active)
same,outcome,[4],inactive
same,outcome,[10],inactive
same,outcome,[9],inactive
C[C@]12CC[C@H]3[C@@H](CCC4=CC(=O)CC[C@@H]43)[C@@H]1CC[C@@H]2OC(=O)CCc1ccccc1,outcome,[1],inactive
same,outcome,[2],inactive
same,outcome,[3],inactive
same,outcome,[4],inactive
same,outcome,[9],inactive
CC(C)(O)C(=O)Nc1ccc([N+](=O)[O-])c(C(F)(F)F)c1,AC50,[1],11.8 µM (active)
same,outcome,[7],inactive
same,outcome,[4],inactive
same,outcome,[9],inactive
CNC(=O)c1ccc(N2C(=S)N(c3ccc(C#N)c(C(F)(F)F)c3)C(=O)C23CCC3)cc1F,outcome,[1],inactive
same,AC50,[2],10.5 µM (active)
same,AC50,[3],9.35 µM (active)
same,outcome,[4],inactive
same,outcome,[9],inactive
C[C@H]([C@H](O)CCC(C)(C)O)[C@H]1CC[C@@]2(O)C3=CC(=O)[C@@H]4C[C@@H](O)[C@@H](O)C[C@]4(C)[C@H]3CC[C@]12C,outcome,[1],inactive
same,outcome,[2],inactive
same,outcome,[3],inactive
same,outcome,[4],inactive
COC1(CS(=O)c2ccccc2)CCN(CCc2c[nH]c3ccc(F)cc23)CC1 (configuration not stated),outcome,[1],inactive
same,outcome,[2],inactive
same,outcome,[3],inactive
same,outcome,[7],inactive
same,outcome,[4],inactive
same,outcome,[10],inactive
same,outcome,[9],inactive
COc1ccc(CC2NCCc3cc(OC)c(OC)cc32)cc1OC (configuration not stated),outcome,[1],inactive
same,outcome,[3],inactive
same,outcome,[4],inactive
same,fold change,[5]; [11],0.988 (inactive)
same,fold change,[5]; [12],0.746
same,cell count,[5]; [13],9220
same,cell count,[5]; [14],9330
same,z-score,[6]; [15],-0.321 (inactive)
same,z-score,[6]; [16],0.618
O=C(N[C@@H](COc1ccc2[nH]c(=O)[nH]c2c1)c1ccccc1)c1cccn(Cc2ccc(F)c(F)c2)c1=O,outcome,[1],inactive
same,outcome,[7],inactive
same,AC50,[8],18.6 µM (active)
same,AC50,[10],16.6 µM (active)
same,outcome,[9],inactive
CCOC(=O)c1c(/C(C#N)=C\N)c2ccc(Cl)c(Cl)c2n1C,outcome,[1],inactive
same,outcome,[2],inactive
same,outcome,[7],inactive
same,outcome,[4],inactive
same,outcome,[10],inactive
same,outcome,[9],inactive
CNC(=O)N1N=C(c2ccc(N)cc2)c2cc3c(cc2CC1C)OCO3 (configuration not stated),outcome,[2],inactive
same,outcome,[4],inactive
CC(C)(C)[C@]1(O)C[C@@H]2OC(=O)C[C@@]23C(=O)O[C@@H]2OC(=O)[C@H](O)C213 (some centres not stated),outcome,[1],inactive
same,outcome,[2],inactive
same,outcome,[3],inactive
same,outcome,[4],inactive
